# According to the supplement of paper PMC11732987, “Enantioselective OTUD7B fragment discovery through chemoproteomics screening and high-throughput optimisation” (Communications Chemistry, 2025):
# A number with no mark means an inactive call.
# Key:
# Test in all cases: log2 ratio of Biotin-Ahx-Ub-VS probe labelling (fragment/DMSO); higher = less target engagement (more negative = stronger competition), active = hit call of the paper (q ≤ 0.05, log2 ratio ≤ -1)
# Details in all cases: compound concentration: 200 uM; treatment time: 3 h
# [1] = biological target: T1, OTUD6B (UniProt Q8N6M0)
# T1 sequence (whole entry): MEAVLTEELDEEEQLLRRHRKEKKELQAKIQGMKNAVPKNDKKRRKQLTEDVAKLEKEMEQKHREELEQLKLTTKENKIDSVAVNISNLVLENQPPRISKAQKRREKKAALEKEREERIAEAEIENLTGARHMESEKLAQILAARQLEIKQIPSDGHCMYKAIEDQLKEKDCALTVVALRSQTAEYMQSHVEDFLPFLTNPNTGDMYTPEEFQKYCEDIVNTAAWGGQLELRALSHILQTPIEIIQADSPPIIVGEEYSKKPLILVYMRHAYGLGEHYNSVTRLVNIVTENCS
# In short: (§1)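 The table lists average log2 ratios of fragment over vehicle, from an unpaired t-test on global-median-normalised Spectronaut label-free quantities. Proteins with ≥2 unique peptides were used. Samples were HEK293T lysate (495 µg) treated in triplicate with fragment at 200 µM or vehicle for 3 h, then with Biotin-Ahx-Ub-VS (0.5 µM final) for 1 h, with labelled DUBs NeutrAvidin-enriched and run by diaPASEF LC-MS/MS.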
# [2] = biological target: T2, OTUD7B (UniProt Q6GQQ9)
# T2 sequence (whole entry): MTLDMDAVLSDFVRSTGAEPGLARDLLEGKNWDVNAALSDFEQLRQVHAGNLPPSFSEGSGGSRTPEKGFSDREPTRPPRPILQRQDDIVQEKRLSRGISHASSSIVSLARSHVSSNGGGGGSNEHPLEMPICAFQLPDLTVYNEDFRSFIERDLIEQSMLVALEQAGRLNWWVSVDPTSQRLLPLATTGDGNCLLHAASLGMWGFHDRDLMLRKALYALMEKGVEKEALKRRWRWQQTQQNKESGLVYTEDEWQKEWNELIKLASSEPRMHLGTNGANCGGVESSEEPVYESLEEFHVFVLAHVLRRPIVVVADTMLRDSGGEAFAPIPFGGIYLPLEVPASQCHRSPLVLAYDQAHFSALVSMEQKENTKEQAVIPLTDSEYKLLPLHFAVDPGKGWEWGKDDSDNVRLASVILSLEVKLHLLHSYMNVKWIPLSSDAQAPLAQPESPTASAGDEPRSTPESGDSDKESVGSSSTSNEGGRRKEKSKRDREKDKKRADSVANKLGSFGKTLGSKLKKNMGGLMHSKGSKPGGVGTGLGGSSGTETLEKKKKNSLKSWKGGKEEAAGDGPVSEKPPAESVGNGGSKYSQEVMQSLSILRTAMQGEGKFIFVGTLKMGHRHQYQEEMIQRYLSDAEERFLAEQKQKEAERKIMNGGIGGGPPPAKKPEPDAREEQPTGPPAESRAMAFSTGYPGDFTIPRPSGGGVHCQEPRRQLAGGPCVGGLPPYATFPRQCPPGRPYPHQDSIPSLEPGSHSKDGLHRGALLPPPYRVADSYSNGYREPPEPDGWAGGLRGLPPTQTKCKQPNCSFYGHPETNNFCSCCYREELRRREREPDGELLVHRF
# In short: as §1
# [3] = biological target: PRPF8 (UniProt Q6P2Q9)
# In short: as §1
# [4] = biological target: T3, PSMD7 (UniProt P51665)
# T3 sequence (whole entry): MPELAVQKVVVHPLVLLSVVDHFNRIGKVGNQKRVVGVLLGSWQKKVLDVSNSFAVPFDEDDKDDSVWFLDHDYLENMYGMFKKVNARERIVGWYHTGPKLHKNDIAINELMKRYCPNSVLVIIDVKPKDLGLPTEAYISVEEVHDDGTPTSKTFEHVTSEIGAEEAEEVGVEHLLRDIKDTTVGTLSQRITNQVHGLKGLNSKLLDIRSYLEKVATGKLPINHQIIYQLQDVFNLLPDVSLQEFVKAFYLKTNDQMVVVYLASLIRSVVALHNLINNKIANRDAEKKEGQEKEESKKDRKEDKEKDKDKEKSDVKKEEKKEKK
# In short: as §1
# [5] = biological target: UCHL1 (UniProt P09936)
# Sequence of UCHL1 (P09936 whole entry, looked up): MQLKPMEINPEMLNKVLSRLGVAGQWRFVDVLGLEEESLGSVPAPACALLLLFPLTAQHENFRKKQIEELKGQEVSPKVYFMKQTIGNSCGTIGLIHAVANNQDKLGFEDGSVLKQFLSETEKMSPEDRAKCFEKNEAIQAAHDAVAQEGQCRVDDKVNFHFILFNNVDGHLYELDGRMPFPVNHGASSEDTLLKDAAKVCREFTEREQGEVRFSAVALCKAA
# In short: as §1
# [6] = biological target: T4, UCHL3 (UniProt P15374)
# T4 sequence (whole entry): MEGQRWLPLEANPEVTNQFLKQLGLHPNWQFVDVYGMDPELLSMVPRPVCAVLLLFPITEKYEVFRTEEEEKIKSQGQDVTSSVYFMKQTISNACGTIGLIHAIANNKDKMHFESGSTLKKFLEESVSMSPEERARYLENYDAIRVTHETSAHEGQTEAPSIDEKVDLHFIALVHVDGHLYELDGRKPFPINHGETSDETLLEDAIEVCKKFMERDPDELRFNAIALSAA
# In short: as §1
# [7] = biological target: T5, UCHL5 (UniProt Q9Y5K5)
# T5 sequence (whole entry): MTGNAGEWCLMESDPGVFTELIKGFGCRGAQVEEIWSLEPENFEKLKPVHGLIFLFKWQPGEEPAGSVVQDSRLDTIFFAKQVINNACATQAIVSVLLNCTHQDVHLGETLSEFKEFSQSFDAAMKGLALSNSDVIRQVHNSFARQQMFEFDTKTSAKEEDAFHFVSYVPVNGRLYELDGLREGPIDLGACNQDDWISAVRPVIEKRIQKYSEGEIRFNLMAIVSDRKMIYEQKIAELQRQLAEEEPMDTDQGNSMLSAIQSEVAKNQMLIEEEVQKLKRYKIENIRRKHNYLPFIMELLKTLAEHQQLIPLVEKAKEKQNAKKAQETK
# In short: as §1
# [8] = biological target: USP10 (UniProt Q14694)
# Sequence of USP10 (Q14694 whole entry): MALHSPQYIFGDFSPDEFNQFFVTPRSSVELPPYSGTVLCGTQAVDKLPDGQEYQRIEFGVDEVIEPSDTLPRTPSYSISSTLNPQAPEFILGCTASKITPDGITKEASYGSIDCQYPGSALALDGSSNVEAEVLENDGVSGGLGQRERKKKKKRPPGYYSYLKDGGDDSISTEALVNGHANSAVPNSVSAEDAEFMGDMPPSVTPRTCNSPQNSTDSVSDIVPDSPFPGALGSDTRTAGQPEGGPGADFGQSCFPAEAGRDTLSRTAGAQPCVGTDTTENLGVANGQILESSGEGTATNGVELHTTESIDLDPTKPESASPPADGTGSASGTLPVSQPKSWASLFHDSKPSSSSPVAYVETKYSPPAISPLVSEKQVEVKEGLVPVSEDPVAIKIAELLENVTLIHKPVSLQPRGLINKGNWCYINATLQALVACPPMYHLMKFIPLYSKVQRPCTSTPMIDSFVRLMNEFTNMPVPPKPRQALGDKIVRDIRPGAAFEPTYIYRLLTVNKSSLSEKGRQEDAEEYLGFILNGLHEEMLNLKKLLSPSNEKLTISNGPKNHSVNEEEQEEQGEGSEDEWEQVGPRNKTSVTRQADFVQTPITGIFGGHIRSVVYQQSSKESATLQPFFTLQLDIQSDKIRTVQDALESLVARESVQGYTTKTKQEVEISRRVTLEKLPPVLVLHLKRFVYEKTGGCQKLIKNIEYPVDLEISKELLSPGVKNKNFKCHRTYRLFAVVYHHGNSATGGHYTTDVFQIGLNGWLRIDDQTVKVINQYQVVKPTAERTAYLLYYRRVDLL
# In short: as §1
# [9] = biological target: T6, USP15 (UniProt Q9Y4E8)
# T6 sequence (whole entry): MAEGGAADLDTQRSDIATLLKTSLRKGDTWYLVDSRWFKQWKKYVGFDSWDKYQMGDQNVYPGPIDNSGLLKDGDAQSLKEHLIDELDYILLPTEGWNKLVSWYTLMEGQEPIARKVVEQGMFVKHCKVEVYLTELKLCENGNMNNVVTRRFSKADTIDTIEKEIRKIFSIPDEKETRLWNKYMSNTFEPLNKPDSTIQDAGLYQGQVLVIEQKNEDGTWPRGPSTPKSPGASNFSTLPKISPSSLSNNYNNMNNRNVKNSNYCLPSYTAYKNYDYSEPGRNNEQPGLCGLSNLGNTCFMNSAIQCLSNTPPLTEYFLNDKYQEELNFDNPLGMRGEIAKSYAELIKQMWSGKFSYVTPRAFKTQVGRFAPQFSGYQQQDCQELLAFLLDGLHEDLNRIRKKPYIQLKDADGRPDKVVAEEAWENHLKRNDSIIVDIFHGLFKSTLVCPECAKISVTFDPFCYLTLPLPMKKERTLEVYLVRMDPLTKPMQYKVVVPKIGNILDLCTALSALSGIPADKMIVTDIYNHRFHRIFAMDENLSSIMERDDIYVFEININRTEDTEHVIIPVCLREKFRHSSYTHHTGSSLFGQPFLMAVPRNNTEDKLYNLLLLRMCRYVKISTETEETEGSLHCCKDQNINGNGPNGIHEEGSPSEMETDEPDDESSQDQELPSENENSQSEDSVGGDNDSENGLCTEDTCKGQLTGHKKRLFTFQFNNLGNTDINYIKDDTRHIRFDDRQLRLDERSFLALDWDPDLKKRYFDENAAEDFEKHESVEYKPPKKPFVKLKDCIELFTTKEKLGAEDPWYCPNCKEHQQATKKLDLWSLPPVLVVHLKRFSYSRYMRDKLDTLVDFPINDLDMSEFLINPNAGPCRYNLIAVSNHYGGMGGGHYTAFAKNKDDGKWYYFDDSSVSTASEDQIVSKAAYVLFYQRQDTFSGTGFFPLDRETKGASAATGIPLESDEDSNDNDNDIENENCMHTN
# In short: as §1
# [10] = biological target: USP16 (UniProt Q9Y5T5)
# Sequence of USP16 (Q9Y5T5 whole entry, looked up): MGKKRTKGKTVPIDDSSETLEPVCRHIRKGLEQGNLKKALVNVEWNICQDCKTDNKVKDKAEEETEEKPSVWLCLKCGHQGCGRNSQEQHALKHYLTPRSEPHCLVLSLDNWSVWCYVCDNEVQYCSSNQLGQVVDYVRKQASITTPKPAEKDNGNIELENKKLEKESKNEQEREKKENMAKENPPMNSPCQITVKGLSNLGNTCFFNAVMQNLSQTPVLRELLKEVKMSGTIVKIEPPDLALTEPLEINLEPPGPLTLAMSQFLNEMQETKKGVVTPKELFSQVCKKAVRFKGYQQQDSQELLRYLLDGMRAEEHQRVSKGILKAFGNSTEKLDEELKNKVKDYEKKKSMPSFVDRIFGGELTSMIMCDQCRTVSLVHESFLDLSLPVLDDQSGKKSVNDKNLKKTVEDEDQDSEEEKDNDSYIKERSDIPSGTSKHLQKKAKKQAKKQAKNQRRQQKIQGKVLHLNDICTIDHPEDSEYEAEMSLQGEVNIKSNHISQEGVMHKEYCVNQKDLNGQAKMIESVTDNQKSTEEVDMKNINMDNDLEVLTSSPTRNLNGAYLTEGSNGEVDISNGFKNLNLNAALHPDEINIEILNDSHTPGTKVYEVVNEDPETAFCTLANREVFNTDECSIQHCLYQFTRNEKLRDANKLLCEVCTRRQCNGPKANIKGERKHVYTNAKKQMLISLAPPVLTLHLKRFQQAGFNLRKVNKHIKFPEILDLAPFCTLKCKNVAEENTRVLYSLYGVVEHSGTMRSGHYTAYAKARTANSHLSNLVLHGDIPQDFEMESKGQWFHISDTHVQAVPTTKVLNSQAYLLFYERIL
# In short: as §1
structure (smiles),measurement,setting,value
CC(NC(=O)CCl)c1cc2n(n1)CCCC2.Cl (stereo not given),log2 ratio of Biotin-Ahx-Ub-VS probe labelling,[1],-0.253
same,log2 ratio of Biotin-Ahx-Ub-VS probe labelling,[2],-1.77 (active)
same,log2 ratio of Biotin-Ahx-Ub-VS probe labelling,[3],0.0583
same,log2 ratio of Biotin-Ahx-Ub-VS probe labelling,[4],0.0299
same,log2 ratio of Biotin-Ahx-Ub-VS probe labelling,[5],-2.03 (active)
same,log2 ratio of Biotin-Ahx-Ub-VS probe labelling,[6],0.315
same,log2 ratio of Biotin-Ahx-Ub-VS probe labelling,[7],-0.121
same,log2 ratio of Biotin-Ahx-Ub-VS probe labelling,[8],-0.153
same,log2 ratio of Biotin-Ahx-Ub-VS probe labelling,[9],0.0201
same,log2 ratio of Biotin-Ahx-Ub-VS probe labelling,[10],-0.211
